Results filed as inconclusive are left out. Active and inactive are the calls of the source. The call rests on the fitted dose curve; in most records, active means well fitted curve in the direction sought with a large enough effect; inconclusive means small, poorly fitted or top-dose-only effect, or another doubt; inactive means no such curve, though single readings can be large; an effect the other way counts as inactive or inconclusive.
Experiments:
[1] = OV-KATE Cancer Cell Toxicity qHTS against the NCATS CANVASS Library (AID 1347345); further: potency means the concentration at half of the fitted maximal effect; on activity change, negative = cytotoxicity: on the % scale 0 is the no-effect control and ±100 the full control effect
Outline: (§1)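 Per well, 1000 cells; exposure 72 h with compound at 11 final concentrations; readout CellTiter-Glo luminescence.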

[2] = UWB1.289 Cancer Cell Toxicity qHTS against the NCATS CANVASS Library (AID 1347347); further: nearly all actives have a fitted effect of over 60% in size; further: potency means the concentration at half of the fitted maximal effect; on activity change, negative = cytotoxicity: series mostly up to about 38 µM; on the % scale 0 is the no-effect control and ±100 the full control effect
Outline: as §1

[3] = OV-SAHO Cancer Cell Toxicity qHTS against the NCATS CANVASS Library (AID 1347348); further: nearly all actives have a fitted effect of over 55% in size; further: potency means the concentration at half of the fitted maximal effect; on activity change, negative = cytotoxicity: series mostly up to about 38 µM; on the % scale 0 is the no-effect control and ±100 the full control effect
Outline: as §1

[4] = Panc-1005 Cancer Cell Toxicity qHTS against the NCATS CANVASS Library (AID 1347349); further: nearly all actives have a fitted effect of over 60% in size; further: potency means the concentration at half of the fitted maximal effect; on activity change, negative = cytotoxicity: series mostly up to about 38 µM; on the % scale 0 is the no-effect control and ±100 the full control effect
Outline: as §1

[5] = COV-362 Cancer Cell Toxicity qHTS against the NCATS CANVASS Library (AID 1347352); further: potency means the concentration at half of the fitted maximal effect
Outline: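 qHTS cytotoxicity: compounds tested in 11 concentrations on 1000 seeded cells per well over 72 h; bortezomib served as control; signal from CellTiter-Glo luminescence.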

[6] = HEK293 12hr Apoptosis Induction qHTS against the NCATS CANVASS Library (AID 1347361); further: 0% is about no effect
Outline: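 HEK293 cells (500/well, DMEM + 10% FBS) were exposed to natural products across an 11-point series for 12 hours at 37 degrees C. Caspase-3/7 activity was then measured with DEVD luciferase luminescence after 15 min at room temperature.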

[7] = target: Luciferin 4-monooxygenase (Photinus pyralis) (UniProt P08659); test: Firefly luciferase counterscreen qHTS: Assay Interference Panel against the NCATS CANVASS Library (AID 1347363); further: series mostly up to about 57 µM; 0% is about no effect
Chain of Luciferin 4-monooxygenase (Photinus pyralis) (P08659 whole entry, looked up): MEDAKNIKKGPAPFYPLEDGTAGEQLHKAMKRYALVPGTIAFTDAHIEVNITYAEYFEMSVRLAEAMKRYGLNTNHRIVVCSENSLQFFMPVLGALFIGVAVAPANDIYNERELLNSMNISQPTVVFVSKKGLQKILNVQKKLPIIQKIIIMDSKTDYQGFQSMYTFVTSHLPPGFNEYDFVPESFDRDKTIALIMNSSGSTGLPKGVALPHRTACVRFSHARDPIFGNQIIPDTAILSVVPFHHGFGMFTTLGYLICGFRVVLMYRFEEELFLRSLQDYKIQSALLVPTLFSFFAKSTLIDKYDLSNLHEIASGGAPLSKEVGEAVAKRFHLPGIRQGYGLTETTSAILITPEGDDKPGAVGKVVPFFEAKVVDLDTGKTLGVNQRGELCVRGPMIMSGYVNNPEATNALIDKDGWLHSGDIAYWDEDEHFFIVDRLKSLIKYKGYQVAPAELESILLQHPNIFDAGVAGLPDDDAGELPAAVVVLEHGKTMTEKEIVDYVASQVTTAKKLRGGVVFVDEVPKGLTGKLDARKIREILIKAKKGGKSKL
Outline: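 Purified P. pyralis luciferase (0.04 ug/mL, 4x reagent) added to Tris-acetate buffer with 0.013 mM D-luciferin, 0.013 mM ATP and 13.3 mM Mg-acetate; compounds preincubated 15 min, then luminescence read after 5 min, RT.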

[8] = KB-8-5-11 Cancer Cell Toxicity qHTS against the NCATS CANVASS Library (AID 1347364); further: nearly all actives have a fitted effect of over 75% in size; further: potency means the concentration at half of the fitted maximal effect
Outline: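 Natural products were titrated in 11 points onto KB-8-5-11 cells, 500 per well, and cytotoxicity was scored from CellTiter-Glo luminescence after 72 hr culture.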

[9] = qHTS for Hypoxia signaling pathway (HIF-1) antagonists against the NCATS CANVASS Library (AID 1347374); further: nearly all actives have a fitted effect of over 60% in size; further: potency means the concentration at half of the fitted maximal effect
Outline: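 HRE-bla ME-180 cells (2,000/well, 0.5% dialyzed FBS) were pre-incubated 5 h, then given an 11-point compound series plus CoCl2 (60 uM solution as added) for 17 h at 37C. CCF4 β-lactamase read (ex 405, em 460/530 nm) after 2 h at RT.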

[10] = DH5-alpha competent E. coli microbial cell viability qHTS against the NCATS CANVASS Library (AID 1347377); details: outcome: dose series up to 46.1 µM unless noted; on viability signal change, negative = cytotoxic: 0% is about no effect
Outline: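 Cell viability of competent DH5-alpha E. coli is scored from ATP content by luminescence. Cells sit overnight at 37C with compound across an 11-point concentration series.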

[11] = Inflammasome Signaling qHTS Counterscreen: IL-1-beta AlphaLISA counterscreen against the NCATS CANVASS Library (AID 1347381);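 further: cell-free check with purified IL-1β in medium and no THP-1 cells; series mostly up to about 57 µM; 0% is about no effect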
Outline: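 To flag interference with the AlphaLISA read-out, a known amount of purified IL-1-beta (4 pg) replaced cell supernatant. Detection used anti-IL-1-beta acceptor beads, biotinylated antibody and streptavidin donor beads at room temperature.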

[12] = Cytotoxicity qHTS for assessment of Hepg2 cells membrane integrity screened against the NCATS CANVASS Library (AID 1347387)
Outline: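 Fluorescence proportional to lysed-cell number, from LDH leaking out of HepG2 cells exposed 5 hr at 37C to 0.59 nM - 46 uM compound (11-point qHTS), is measured after 10 min with CytoTox-ONE.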

[13] = qHTS for activators of Nrf2/ARE signaling pathway screened against the NCATS CANVASS Library (AID 1347391); further: nearly all actives have a fitted effect of over 60% in size; further: potency means the concentration at half of the fitted maximal effect; on activation: 0% is about no effect
Outline: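 Cells carrying an ARE-driven beta-lactamase reporter (HepG2 background) are dosed for 16 h, then stained with CCF4. Cell viability in the same wells is measured by CellTiter-Glo luminescence.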

[14] = qHTS for inhibitors of ER calcium dysfunction: SERCaMP assay screened against the NCATS CANVASS Library (AID 1347393); further: nearly all actives have a fitted effect of over 40% in size; further: potency means the concentration at half of the fitted maximal effect;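 on activity change, negative = inhibition: series mostly up to about 77 µM; on the % scale 0 is the no-effect control and ±100 the full control effect; lower secreted reporter signal means inhibitor of ER calcium depletion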
Outline: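 SH-SY5Y GLuc-SERCaMP, 1000 cells/well, 4 h attach; cpd 16 h, 37C/5% CO2; thapsigargin (added as 6x 600 nM) 4 h; coelenterazine; luminescence. Reduced reporter release = ER Ca stabilization.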

[15] = HPAF-II Cancer Cell Toxicity qHTS against the NCATS CANVASS Library (AID 1347346); further: nearly all actives have a fitted effect of over 55% in size; further: potency means the concentration at half of the fitted maximal effect
Outline: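 Cytotoxicity in HPAF-II pancreatic cancer cells: 72 h treatment across 11 concentrations, ATP-based CellTiter-Glo luminescence endpoint.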

[16] = SW1088 Cancer Cell Toxicity qHTS against the NCATS CANVASS Library (AID 1347350); further: nearly all actives have a fitted effect of over 75% in size; further: potency means the concentration at half of the fitted maximal effect
Outline: as §1

[17] = A2780 Cisplatin Sensitive Ovarian Cancer Cell Toxicity qHTS against the NCATS CANVASS Library (AID 1347353); further: nearly all actives have a fitted effect of over 60% in size; further: potency means the concentration at half of the fitted maximal effect
Outline: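 Seventy-two-hour exposure of cisplatin-sensitive A2780 ovarian cells to an 11-concentration qHTS series; cytotoxicity is inferred from loss of ATPLite luminescence. Bortezomib titration served as positive control.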

[18] = qHTS for Antimalaria activity screened against the NCATS CANVASS Library (AID 1347380); further: nearly all actives have a fitted effect of over 40% in size; further: potency means the concentration at half of the fitted maximal effect;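 on activity change, negative = inhibition: Plasmodium falciparum strain Dd2 asexual parasites grown in red blood cells; series mostly up to about 29 µM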
Outline: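 Growth inhibition of asexual erythrocytic P. falciparum Dd2 was quantified by SYBR Green DNA staining. Cultures grew 72 h with compound (11-point series) in hypoxic gas at 37C; lysis and staining lasted 18 h.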

[19] = 10-beta competent E. coli microbial cell viability qHTS against the NCATS CANVASS Library (AID 1347376); further: series mostly up to about 46 µM; 0% is about no effect
Outline: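 Cytotoxicity toward competent E. coli is scored from cellular ATP content via BacTiter-Glo luminescence following overnight compound exposure at 37C, 5% CO2.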

[20] = target: Nuclear receptor subfamily 1 group I member 3 (Homo sapiens) (UniProt Q14994); test: qHTS for Constitutive Androstane Receptor (CAR) Antagonist screened against the NCATS CANVASS Library (AID 1347372); further: potency means the concentration at half of the fitted maximal effect
Chain of Nuclear receptor subfamily 1 group I member 3 (Homo sapiens) (Q14994 whole entry, looked up): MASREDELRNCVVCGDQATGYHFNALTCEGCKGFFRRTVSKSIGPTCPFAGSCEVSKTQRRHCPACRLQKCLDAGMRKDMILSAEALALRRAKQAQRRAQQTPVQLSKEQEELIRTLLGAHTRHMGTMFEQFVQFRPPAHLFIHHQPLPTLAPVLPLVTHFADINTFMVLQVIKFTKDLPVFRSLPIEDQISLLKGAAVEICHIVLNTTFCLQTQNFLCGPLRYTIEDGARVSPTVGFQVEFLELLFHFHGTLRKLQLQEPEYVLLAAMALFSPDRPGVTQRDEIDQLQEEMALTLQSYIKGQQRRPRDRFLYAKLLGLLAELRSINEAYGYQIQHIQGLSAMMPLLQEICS
Outline: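 HepG2 cells stably carrying hCAR and CYP2B6-2.2kb luciferase reporter, 2500 cells/well, compound with 50 nM CITCO agonist for 24hr at 37C. ONE-Glo luminescence measured CAR activity; CellTiter-Fluor read viability.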

C=CC(CCCCC)C1C(=O)NC(=O)C1C(=O)C1C2C(C)CC(C(=O)O)CC2CC1(O)C(=O)/C=C/C (stereo not drawn)
inactive: Potency [1] | Potency [2] | Potency [3] | Potency [4] | Potency [5] | outcome [6] | Potency [7] | Potency [8] | outcome [10] | outcome [11] | outcome [12] | Potency [14]
active: Potency [9] 8.38 µM | Potency [13] 2.09 µM

C=CC(CCCCC)C1C(=O)NC(=O)C1C(=O)C1C(/C=C/C)C=CC2CC(C(=O)O)CC(C)C21 (stereo not drawn)
active: Potency [15] 9.43 µM | Potency [16] 9.43 µM | Potency [17] 7.43 µM | Potency [13] 3.31 µM
inactive: Potency [1] | Potency [5] | Potency [7] | outcome [11] | outcome [12] | Potency [14]

O=c1cc(-c2ccc(O)c(O)c2)oc2cc(O[C@@H]3O[C@H](CO)[C@@H](O)[C@H](O)[C@H]3O)cc(O)c12
active: Potency [2] 1.18 µM | Potency [3] 16.7 µM | Potency [18] 0.236 µM | Potency [14] 38.4 µM
inactive: Potency [1] | Potency [5] | Potency [7] | Potency [9] | outcome [10] | outcome [11] | outcome [12] | Potency [13]

CC(=O)O[C@H]1c2ccccc2-c2c3c(cc4c2[C@@H]1N(C(C)=O)CC4)OCO3
active: Potency [16] 26.6 µM | Potency [13] 8.31 µM | Potency [14] 34.3 µM
inactive: Potency [1] | Potency [5] | Potency [7] | Potency [9] | outcome [19] | outcome [10] | Potency [18] | outcome [11] | outcome [12]

CC(=O)Oc1cc2c(c(OC(C)=O)c1C1CCc3cc(Cl)c(Cl)n31)C(=O)n1c-2cc(Cl)c1Cl (stereo not drawn)
active: Potency [15] 10.6 µM | Potency [2] 3.34 µM | Potency [3] 7.47 µM | Potency [4] 6.68 µM | Potency [16] 4.73 µM | Potency [5] 9.41 µM | Potency [17] 11.8 µM | Potency [8] 14.8 µM | Potency [9] 3.34 µM
inactive: outcome [6] | Potency [20] | outcome [19] | outcome [11] | Potency [13]

C/C(=C\CC[C@@H](C)[C@H]1CC[C@]2(C)C3=CCC4C(C)(C)[C@@H](O)C[C@@H](O)[C@]4(C)C3[C@H](O)C[C@@]12C)CO (stereo partly drawn)
active: Potency [9] 14.9 µM
inactive: Potency [1] | Potency [7] | outcome [19] | outcome [11]

C[C@]12CCC[C@](C)(C(=O)O)[C@@H]1CC[C@@]1(C)c3cocc3CC[C@H]21
inactive: Potency [1] | Potency [2] | Potency [3] | Potency [16] | Potency [5] | Potency [17] | outcome [6] | Potency [7] | Potency [8] | Potency [9] | outcome [19] | outcome [10] | outcome [11] | Potency [14]

COc1cc(O)c(C(=O)[C@@H]2[C@H](CC=C(C)C)C(C)=CC[C@H]2c2ccccc2)c(O)c1
active: Potency [15] 13.3 µM | Potency [2] 13.3 µM | Potency [3] 23.6 µM | Potency [4] 9.43 µM | Potency [16] 5.95 µM | Potency [8] 16.6 µM | Potency [20] 33.1 µM | Potency [18] 6.66 µM
inactive: outcome [6] | Potency [7] | outcome [19] | outcome [12] | Potency [13]

COC12OC1(C13OC1(OC)C(=O)c1cc4cc(C)oc(=O)c4c(O)c1C3O)C(O)c1c(cc3cc(C)oc(=O)c3c1O)C2=O (stereo not drawn)
active: Potency [16] 18.8 µM | Potency [9] 14.9 µM
inactive: Potency [1] | Potency [2] | Potency [3] | Potency [4] | Potency [5] | Potency [17] | Potency [8] | Potency [20] | outcome [10] | Potency [13] | Potency [14]

COc1cc2c(c(O)c1O)C(=O)c1c(coc1C)C2=O
inactive: Potency [8] | Potency [20] | outcome [10] | outcome [11] | outcome [12] | Potency [14]
active: Potency [1] 6.66 µM | Potency [2] 13.3 µM | Potency [3] 4.2 µM | Potency [4] 9.43 µM | Potency [16] 9.43 µM | Potency [5] 13.3 µM | Potency [17] 4.69 µM | Potency [9] 5.29 µM | Potency [18] 10.6 µM

CCC(=O)CCCCC[C@@H]1NC(=O)[C@H]2CCCCN2C(=O)[C@H](C(C)C)NC(=O)[C@H](Cc2cn(OC)c3ccccc23)NC1=O
active: Potency [15] 2.98 µM | Potency [2] 7.47 µM | Potency [3] 14.9 µM | Potency [4] 4.21 µM | Potency [16] 13.3 µM | Potency [5] 18.8 µM | Potency [17] 5.26 µM | Potency [18] 0.747 µM
inactive: Potency [9] | outcome [12] | Potency [13] | Potency [14]

Cc1cc(C)c(O)c(C(=O)CC2CC(=O)NC(=O)C2)c1
inactive: Potency [16] | outcome [6] | Potency [7] | outcome [19] | outcome [10]
active: Potency [17] 4.69 µM | Potency [8] 7.43 µM | Potency [20] 14.8 µM | Potency [9] 7.47 µM | Potency [18] 2.98 µM

C=C[C@]1(C)CC[C@@H]([C@H](C)C(=O)CC=C(C)C)O1
inactive: Potency [1] | Potency [15] | Potency [2] | Potency [3] | Potency [4] | Potency [16] | Potency [5] | Potency [17] | outcome [6] | Potency [7] | Potency [8] | Potency [20] | Potency [9] | outcome [19] | outcome [10] | Potency [18] | outcome [11] | outcome [12] | Potency [13]

COc1ccc([C@@H]2CC(=O)c3c(cc(O)c(C/C=C(\C)CCC=C(C)C)c3O)O2)cc1
inactive: activity change, negative = cytotoxicity [15] -11.2% [at 7.64 µM] | activity change, negative = cytotoxicity [3] -12.7% [at 7.64 µM] | activity change, negative = cytotoxicity [4] -16.1% [at 7.64 µM] | activity change, negative = cytotoxicity [5] 1.08% [at 7.64 µM] | caspase activation [6] 1.23% [at 9.19 µM] | activity change, negative = inhibition [7] -12.4% [at 11.5 µM] | activity change, negative = inhibition [20] 30.2% [at 9.19 µM] | activity change, negative = inhibition [9] 8.62% [at 7.64 µM] | viability signal change, negative = cytotoxic [10] 8.04% [at 9.19 µM] | cytotoxicity (LDH release) [12] -0.251 [at 9.19 µM]
